In the assay the test system is iBMDM (immortalised mouse bone-marrow-derived macrophages), LPS-stimulated. In words: mitochondrial superoxide (MitoSOX fluorescence) fold increase over unstimulated control; higher = more LPS-induced mitochondrial ROS (less inhibition). The settings on record: inhibitor concentration: 500 nM, LPS: 100 ng/ml. In outline: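 Cells were immortalised mouse bone-marrow-derived macrophages, plated in triplicate and switched to phenol-red-free 1% FCS/DMEM for 20 h. Kinase inhibitors (500 nM, 30 min) preceded MitoSox loading (1 μM, 10 min) and LPS addition (100 ng/ml), with 510/580 nm fluorescence read every 60 min for 4 h. Mitochondrial superoxide is reported as averaged fold induction over untreated macrophages.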

± gives the standard deviation of the averaged measurements.

For `COc1cc2c(Oc3ccc4[nH]c(C)cc4c3F)ncnc2cc1OCCCN1CCCC1` [Cediranib (AZD2171)], the mitochondrial superoxide reads like this: (time after LPS: 1 h) 1.65 ± 0.088; (time after LPS: 2 h) 1.65 ± 0.079; (time after LPS: 4 h) 1.78 ± 0.081.
Consider `O=c1ncn2nc(Sc3ccc(F)cc3F)ccc2c1-c1c(Cl)cccc1Cl`, for which the mitochondrial superoxide reads like this: (time after LPS: 1 h) 1.16 ± 0.045; (time after LPS: 2 h) 1.21 ± 0.014; (time after LPS: 4 h) 1.28 ± 0.037.
Consider `O=c1sn(-c2cccc3ccccc23)c(=O)n1Cc1ccccc1` [Tideglusib], for which the mitochondrial superoxide came to 1.14 ± 0.068 (time after LPS: 1 h), 1.17 ± 0.049 (time after LPS: 2 h) and 1.29 ± 0.062 (time after LPS: 4 h).
Turning to `CCc1ccc(/C=C2/SC(=S)NC2=O)cc1`, the mitochondrial superoxide by setting is: (time after LPS: 1 h) 1.137 ± 0.0067; (time after LPS: 2 h) 1.22 ± 0.042; (time after LPS: 4 h) 1.36 ± 0.0082.
With `Cn1cc(-c2ccc3nnc(C(F)(F)c4ccc5ncccc5c4)n3n2)cn1`, the mitochondrial superoxide by setting is: (time after LPS: 1 h) 1.4 ± 0.062; (time after LPS: 2 h) 1.44 ± 0.015; (time after LPS: 4 h) 1.5 ± 0.019.
The matching figures for `CCNC(=O)Nc1ccc(-c2nc3c(c(N4CCOC[C@@H]4C)n2)CCN(C2COC2)C3)cc1`: 1.42 ± 0.045, 1.6 ± 0.039 and 1.68 ± 0.062.
On to `CC(C)(C)c1cc(NC(=O)Nc2ccc(-c3cn4c(n3)sc3cc(OCCN5CCOCC5)ccc34)cc2)no1` [Quizartinib (AC220)], for which the mitochondrial superoxide is, setting by setting: (time after LPS: 1 h) 1.15 ± 0.027; (time after LPS: 2 h) 1.19 ± 0.047; (time after LPS: 4 h) 1.31 ± 0.042.
For `Cn1cc(-c2ccc3nnc(Sc4ccc5ncccc5c4)n3n2)cn1` the same measures were 1.33 ± 0.036, 1.4 ± 0.04 and 1.525 ± 0.0078.
On to `COc1ccc(C(=O)Nc2sc3c(c2C(N)=O)CCCC3)cc1OC`, for which the mitochondrial superoxide (time after LPS: 1 h) was found to be 1.42 ± 0.034, the mitochondrial superoxide (time after LPS: 2 h) was 1.49 ± 0.045 and the mitochondrial superoxide (time after LPS: 4 h) is 1.64 ± 0.03.
In turn, `N#C/C(=C(/N)Sc1ccc(N)cc1)c1ccccc1C(F)(F)F` came in with a mitochondrial superoxide (time after LPS: 1 h) of 1.35 ± 0.024, a mitochondrial superoxide (time after LPS: 2 h) of 1.42 ± 0.092 and a mitochondrial superoxide (time after LPS: 4 h) of 1.506 ± 0.0063.
The matching figures for `CO[C@H]1C[C@@H]2CC[C@@H](C)[C@@](O)(O2)C(=O)C(=O)N2CCCC[C@H]2C(=O)O[C@H]([C@H](C)C[C@@H]2CC[C@@H](O)[C@H](OC)C2)CC(=O)[C@H](C)/C=C(\C)[C@@H](O)[C@@H](OC)C(=O)[C@H](C)C[C@H](C)/C=C/C=C/C=C/1C` [Rapamycin (Sirolimus)]: 1.7 ± 0.07, 1.7 ± 0.094 and 1.7 ± 0.033.

The record behind these values is the supplement of paper PMC7393113.
